Measurements taken from the supplement of paper PMC12297408.
Counter-ions that a name gives are not always drawn. Among all 1,300 compounds or so, about 40 (3%) showed activity. The sample holds actives, similar compounds and a random draw of the others, so the mix is not that of the screen.

System: Plasmodium falciparum NF54/iGP1_RE9H ulg8 stage V gametocytes
Assay: gametocyte viability (luciferase signal relative to DMSO control) (% of DMSO control); higher = less gametocytocidal activity, active = 50 or less
Conditions: exposure time: 72 h
Method in brief: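 Compounds from 10 mM DMSO stocks were spotted at nanolitre scale into 96-well plates, and day-12 stage V NF54/iGP1_RE9Hulg8 gametocytes (~2.5% gametocytemia, 3% hematocrit; medium with 0.5% Albumax II) were added to reach 10 µM or 1 µM, one well per concentration. The plates were kept at 37 °C for 72 h. Luminescence was then read on an IVIS Lumina II after mixing 90 µl of culture with 10 µl D-luciferin (30 mg/ml). Viability values are relative to the plate's mean DMSO vehicle signal.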

Row | Compound | gametocyte viability (concentration: 1 µM) | gametocyte viability (concentration: 10 µM)
1 | CCN[C@@H](C)Cc1cccc(C(F)(F)F)c1 [Dexfenfluramine hydrochloride] | 95.2 (inactive) | 90.6 (inactive)
2 | CNC(=O)Oc1ccc2c(c1)[C@]1(C)CCN(C)[C@@H]1N2C [Eserine sulfate, physostigmine sulfate] | 83.4 (inactive) | 79 (inactive)
3 | CCCN1C[C@H](CSC)C[C@@H]2c3cccc4[nH]cc(c34)C[C@H]21 [Pergolide mesylate] | 78.2 (inactive) | 82.3 (inactive)
4 | CC(C)C[C@H]1C(=O)N2CCC[C@H]2[C@]2(O)O[C@](NC(=O)[C@@H]3C=C4c5cccc6[nH]c(Br)c(c56)C[C@H]4N(C)C3)(C(C)C)C(=O)N12 [Bromocryptine mesylate] | 84.2 (inactive) | 66.9 (inactive)
5 | CN1CCC2(C)c3cc(O)ccc3N(C)C12 (single isomer, unassigned; (-)) [(-)-Eseroline fumarate salt] | 74.2 (inactive) | 44.8 (active)
6 | C[C@@H]1O[C@@H](O[C@@H]2C=C3CC[C@@H]4[C@H](CC[C@]5(C)[C@@H](c6ccc(=O)oc6)CC[C@]45O)[C@@]3(C)CC2)[C@H](O)[C@H](O)[C@H]1O [Proscillaridin A] | 81.2 (inactive) | 76.2 (inactive)
7 | C[C@]12COC(=O)C[C@@H]1CC[C@@H]1[C@@H]2CC[C@@]2(C)[C@H]1CC[C@]2(C)O [Oxandrolone] | 81.4 (inactive) | 78.9 (inactive)
8 | O[C@@H]1CCCC[C@H]1N1CCC(c2ccccc2)CC1 [L(-)-vesamicol hydrochloride] | 91.8 (inactive) | 84.9 (inactive)
9 | CN1[C@@H]2CC[C@H]1C[C@@H](OC(=O)[C@H](CO)c1ccccc1)C2 [Hyoscyamine (L)] | 86.7 (inactive) | 91.7 (inactive)
10 | CN1[C@@H]2CC[C@H]1C[C@@H](OC1c3ccccc3CCc3ccccc31)C2 [Deptropine citrate] | 99.2 (inactive) | 86.5 (inactive)
11 | CC[C@@]1([C@@H]2O[C@@H]([C@H]3O[C@@](O)(CO)[C@H](C)C[C@@H]3C)C[C@@H]2C)CC[C@H]([C@]2(C)CC[C@]3(C[C@H](O)[C@@H](C)[C@@H]([C@@H](C)[C@@H](OC)[C@H](C)C(=O)O)O3)O2)O1 [Monensin sodium salt] | 28.8 (active) | 0.676 (active)
12 | CCC1(c2cccc(O)c2)CCCCN(C)C1 (stereo not given) [Meptazinol hydrochloride] | 83 (inactive) | 81.4 (inactive)
13 | C[N+]1([O-])[C@@H]2C[C@@H](OC(=O)[C@H](CO)c3ccccc3)C[C@H]1[C@@H]1O[C@@H]12 (stereo not given in full) [Scopolamin-N-oxide hydrobromide] | 91.5 (inactive) | 94.5 (inactive)
14 | Fc1ccc(C(OCCN2CCN(CCCc3ccccc3)CC2)c2ccc(F)cc2)cc1 | 81.5 (inactive) | 86 (inactive)
15 | C=CC[C@]1(O)CC[C@H]2[C@@H]3CCC4=CC(=O)CCC4=C3C=C[C@@]21C [Altrenogest] | 56.8 (inactive) | 33.1 (active)
16 | C#C[C@]1(O)CC[C@H]2[C@@H]3CCC4=CC(=O)CCC4=C3C=C[C@@]21CC [Gestrinone] | 86.6 (inactive) | 74.2 (inactive)
17 | CCCCCC[C@H]1C(=O)O[C@H](C)[C@H](NC(=O)c2cccc(NC=O)c2O)C(=O)O[C@@H](C)[C@@H]1OC(=O)CC(C)C [Antimycin A] | 86.4 (inactive) | 94.3 (inactive)
18 | C[C@]12CCC(=O)C=C1C=C[C@@H]1[C@@H]2CC[C@@]2(C)[C@H]1CC[C@@]2(O)CCC(=O)O [Canrenoic acid potassium salt] | 83.5 (inactive) | 82.3 (inactive)
19 | COc1ccc(CCN2CCC(Nc3nc4ccccc4n3Cc3ccc(F)cc3)CC2)cc1 [Astemizole] | 92.7 (inactive) | 36.4 (active)
20 | CN(C)[C@@H]1C(=O)C(C(N)=O)=C(O)[C@@]2(O)C(=O)C3=C(O)c4c(O)ccc(Cl)c4[C@@](C)(O)[C@H]3C[C@@H]12 [Chlortetracycline hydrochloride] | 88.2 (inactive) | 88.7 (inactive)
21 | CCNCC(O)c1cccc(O)c1 (stereo not given) [Etilefrine hydrochloride] | 87.9 (inactive) | 90.2 (inactive)
22 | C(#CCN1CCCC1)CN1CCCC1 [Tremorine dihydrochloride] | 91.5 (inactive) | 94.7 (inactive)
23 | C[C@]12CC[C@H](O)C[C@H]1CC[C@@H]1[C@@H]2C[C@@H](O)[C@]2(C)[C@@H](C3=CC(=O)OC3)CC[C@]12O [Digoxigenin] | 74.9 (inactive) | 72.3 (inactive)
24 | CC[C@@H](C(N)=O)N1CCCC1=O [Levetiracetam] | 83.8 (inactive) | 85.3 (inactive)
25 | CN1C[C@H](C(=O)N[C@]2(C)O[C@@]3(O)[C@@H]4CCCN4C(=O)[C@H](Cc4ccccc4)N3C2=O)C[C@@H]2c3cccc4[nH]cc(c34)C[C@H]21 [Dihydroergotamine tartrate] | 66.8 (inactive) | 42.4 (active)
